From PubChem BioAssay AID624481 (The Scripps Research Institute Molecular Screening Center, 2012)
Calls of active or inactive are those of the source. Rule as the data show it: active = inhibition above about 50%; inactive = the rest.

Each molecule was assayed against Prolyl endopeptidase-like (Mus musculus) (UniProt Q8C167) (assay: mouse PREPL enzyme inhibition by screening hits – biochemical, gel-based competitive ABPP, fluorescence, HTS hits, PREPL inhibitor project (AID 624481)). Details: purified mouse PREPL, at 20 µM, stronger effect = higher value.
Chain of Prolyl endopeptidase-like (Mus musculus) (Q8C167 whole entry, looked up): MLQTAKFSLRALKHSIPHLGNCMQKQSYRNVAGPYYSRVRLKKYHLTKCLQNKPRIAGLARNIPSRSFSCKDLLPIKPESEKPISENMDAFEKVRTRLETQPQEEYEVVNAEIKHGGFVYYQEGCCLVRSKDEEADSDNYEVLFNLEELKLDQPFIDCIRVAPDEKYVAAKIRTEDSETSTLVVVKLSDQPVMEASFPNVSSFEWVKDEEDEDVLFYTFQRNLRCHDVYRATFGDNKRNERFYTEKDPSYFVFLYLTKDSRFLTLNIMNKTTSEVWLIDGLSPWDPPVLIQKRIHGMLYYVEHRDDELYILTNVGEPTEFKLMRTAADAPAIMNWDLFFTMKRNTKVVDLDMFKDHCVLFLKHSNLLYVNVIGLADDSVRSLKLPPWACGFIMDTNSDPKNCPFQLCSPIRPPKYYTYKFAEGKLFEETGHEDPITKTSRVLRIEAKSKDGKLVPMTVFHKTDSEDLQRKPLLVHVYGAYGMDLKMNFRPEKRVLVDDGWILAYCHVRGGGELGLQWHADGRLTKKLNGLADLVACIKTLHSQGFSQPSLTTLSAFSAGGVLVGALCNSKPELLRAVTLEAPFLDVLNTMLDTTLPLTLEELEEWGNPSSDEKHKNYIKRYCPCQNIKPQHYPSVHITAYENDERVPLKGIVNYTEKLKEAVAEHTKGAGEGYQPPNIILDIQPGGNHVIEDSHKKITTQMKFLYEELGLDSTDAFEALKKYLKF

inhibition, active:
COc1ccc(Cn2c(SCc3ccccc3C)nc3cc(OC)c(OC)cc3c2=N)cc1 52%

inhibition, inactive:
CC(C)n1cnc2c(NCc3ccccc3)cc(OCC3CCN(C)CC3)cc21 -49%
COCCn1c(-c2ccc(Br)cc2)csc1=Nc1cccnc1 43%
Nc1c(Cl)ncnc1NN=Cc1ccc2ccccc2n1 -48%
Cc1ccc(C2=CC(c3ccc(N(C)C)cc3)n3nnnc3N2)cc1 (stereo not drawn) -77%
COc1ccc(C(=O)c2coc3ccc(O)c(CN4CCCC4)c23)cc1 -31%
Cn1c(NC(=O)C[n+]2cc(-c3ccc(Cl)c(Cl)c3)n3c2CCC3)cc(=O)n(C)c1=O -80%
Clc1ccc2nc(-c3ccccn3)c(Nc3ccc4c(c3)OCO4)n2c1 -49%
CN(C)CCN1C(=O)C(O)=C(C(=O)c2cc3ccccc3o2)C1c1ccc(N(C)C)cc1 (stereo not drawn) -47%
Clc1ccc(-c2csc(=Nc3cccnc3)n2CCCn2ccnc2)cc1Cl -41%
COc1cccc2cc(C(=O)C3=C(O)C(=O)N(CCN4CCOCC4)C3c3ccc(C(C)(C)C)cc3)oc12 (stereo not drawn) -36%
O=C(C1=C[C@@H](c2ccc(Br)cc2)C[C@@H](OCc2ccc(CO)cc2)O1)N1CCN(Cc2ccc3c(c2)OCO3)CC1 -105%
Cc1ccc(OCC(=O)Nc2ccc(N3CCN(C(=O)c4ccco4)CC3)cc2)cc1C 44%
CN(C)c1ccc(C(CNC(=O)c2ccccc2F)c2c[nH]c3ccccc23)cc1 (stereo not drawn) -10%
CN(C)c1ccc(NC(=O)c2cccc(C(=O)Nc3ccc(N(C)C)cc3)n2)cc1 -170%
Cc1cc(/C=C2\SC(=Nc3ccc(F)cc3)NC2=O)c(C)n1-c1ccc(S(N)(=O)=O)cc1 28%
c1ccc(N2CCN(c3nc(-c4ccccn4)nc4ccccc34)CC2)cc1 -283%
COc1ccc(CCNC(=O)c2cc3c(=O)n4ccccc4nc3n(CCCN3CCOCC3)c2=N)cc1 -26%
CCc1ccc(OCC(=O)Nc2ccc(N3CCN(C(=O)c4ccccc4)CC3)cc2)cc1 -73%
COc1ccc2cc1Oc1ccc(cc1)CC1c3c(cc(OC)c4c3Oc3cc5c(cc3O4)CCNC5C2)CCN1C (stereo not drawn) -113%
O=C(C1=C[C@@H](c2ccc(C(F)(F)F)cc2)C[C@@H](OCc2ccc(CO)cc2)O1)N1CCN(Cc2ccccc2)CC1 -76%
CSc1ccc2c(c1)N(CCC1CCCCN1C)c1ccccc1S2 (stereo not drawn) -53%
Cc1sc2ncnc(NN=Cc3ccccc3O)c2c1C -89%
CC(=O)N1CCN(c2ccc(OC[C@H]3CO[C@](Cn4ccnc4)(c4ccc(Cl)cc4Cl)O3)cc2)CC1 -188%
C#CCOCCOCCOCCNc1nc(N2CCN(C(=O)[C@H](Cc3cc4ccccc4[nH]3)n3cc([C@@H](N)C(C)CC)nn3)CC2)nc(N2CCN(C(=O)[C@H](Cc3cc4ccccc4[nH]3)n3cc([C@@H](N)Cc4ccc(O)cc4)nn3)CC2)n1 (stereo partly drawn) -104%
COc1ccc(N2CCN(c3nc4c(C)cccn4c(=O)c3/C=C(\C#N)C(N)=O)CC2)cc1 -53%
COc1ccc(NC(=O)c2ccc(-c3ccc(-c4noc(C)n4)cc3C)cc2)cc1N1CCN(C)CC1 -16%
CCn1c2ccccc2c2cc(CNCc3ccc(OC)cc3OC)ccc21 -93%
COc1ccc(CCNC(=O)c2cc3c(=O)n4cccc(C)c4nc3n(CCCN3CCOCC3)c2=N)cc1 -87%
Nc1[nH]n2c(=O)c3c(nc2c1N=Nc1ccccc1)CCCC3 1%
CCOc1ccc(Nc2c3ccccc3nc3ccccc23)cc1 -58%
Cc1noc(C)c1S(=O)(=O)N(C)C[C@H]1Oc2c(NC(=O)Nc3ccc(C(F)(F)F)cc3)cccc2C(=O)N([C@H](C)CO)C[C@@H]1C 9%
Cc1cc2cc(CNC(=O)c3ccc(Br)o3)ccc2n1C 38%
COc1ccc(NCc2nn(CC(=O)c3ccc(Br)cc3)c3[n+]2CCCCC3)cc1 -48%
C=CC[n+]1c(-c2ccc(Cl)cc2Cl)csc1Nc1ccc(NC(C)=O)cc1 -43%
CN1CCN(C(=O)C2=C[C@@H](c3ccc4c(c3)OCO4)C[C@@H](OCc3ccc(CO)cc3)O2)CC1 -46%
COc1cc(-c2nnc3sc(Cc4ccc(Cl)cc4)nn23)cc(OC)c1OC 14%
COc1ccc(C(=O)c2coc3ccc(O)c(CN4CCCCC4)c23)cc1 -53%
